Compound activity from PubChem.
Rows were chosen to be rich in hits. Some 7.3% of all compounds tested hit in one or more screens of this group.
FLuc counter: qHTS profiling assay for firefly luciferase inhibitor/activator using purifed enzyme and Km concentrations of substrates (counterscreen for miR-21 project); Luciferin 4-monooxygenase (Photinus pyralis), P08659; 6.9% of 360,000 active; Potency, µM (top dose mostly 57.5 µM), for inactives: at the top dose activity change, negative = inhibition, most hits filed as inhibitors; purified FLuc, Km substrates, luminescence inhibition;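 note: plate controls were vehicle for no effect and reference inhibitor for full effect; nearly all actives have a fitted effect of over 55% in size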
Target sequence (P08659 whole entry, looked up): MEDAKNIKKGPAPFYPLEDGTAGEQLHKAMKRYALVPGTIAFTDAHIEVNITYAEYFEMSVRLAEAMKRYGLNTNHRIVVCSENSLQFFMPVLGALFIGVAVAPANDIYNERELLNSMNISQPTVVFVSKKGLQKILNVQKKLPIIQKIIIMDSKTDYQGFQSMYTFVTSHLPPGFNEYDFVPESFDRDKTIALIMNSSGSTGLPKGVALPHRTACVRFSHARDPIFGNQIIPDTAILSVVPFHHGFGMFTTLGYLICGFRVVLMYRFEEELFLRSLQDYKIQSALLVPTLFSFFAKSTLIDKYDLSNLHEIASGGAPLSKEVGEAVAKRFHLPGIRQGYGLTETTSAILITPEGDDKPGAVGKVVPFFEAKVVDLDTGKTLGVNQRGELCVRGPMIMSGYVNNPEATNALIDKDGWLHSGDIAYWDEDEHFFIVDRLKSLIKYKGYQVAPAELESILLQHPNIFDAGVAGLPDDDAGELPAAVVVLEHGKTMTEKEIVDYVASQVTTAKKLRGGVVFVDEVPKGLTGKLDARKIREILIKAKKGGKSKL
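Purified P. pyralis luciferase, 10 nM final, with Km-level 10 uM D-luciferin and 10 uM ATP in 50 mM Tris acetate pH 7.5, 10 mM Mg acetate, 0.01% Tween-20, 0.05% BSA; 6-point qHTS titration about 60 µM downward; luminescence read.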
Rab9 prom act: qHTS Assay for Rab9 Promoter Activators. Potency, µM (titrated, usually from 9.22 µM), inactives show top-dose activation, negative = inhibition, actives largely listed as activators. AID 485297, 2010. 2.8% of 320,000 active. Huh7 Rab9 promoter-luciferase reporter, luminescence, 24 h; note: % of control where 0% means no effect; nearly all actives have a fitted effect of over 60% in size
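Promoter activation is measured as luciferase luminescence in Huh7 cells stably transfected with a Rab9 promoter–luciferase construct, following 24 h compound exposure at 37 °C and 10 min reagent incubation at ambient temperature.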
ELG1 genotox: qHTS screen for small molecules that induce genotoxicity in human embryonic kidney (HEK293T) cells expressing luciferase-tagged ELG1. HEK293T ELG1-luciferase reporter, luminescence, 16 h. 1.3% of 330,000 active. AID 504466, 2011. Potency, µM (top dose mostly 46 µM), for inactives: top-dose activity change, positive = activation, usual class: activators; note: % of control where 0% means no effect; nearly all actives have a fitted effect of over 60% in size
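16 hr compound incubation (37 °C, 5% CO2) of HEK293T cells carrying luciferase-tagged ELG1; luciferase then measured by ONE-Glo luminescence after 30 min at RT.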
SMN2 splice enh: qHTS Assay for Enhancers of SMN2 Splice Variant Expression. 2.8% of 210,000 active. HEK293 SMN2-luciferase splicing reporter, luminescence, 30-36 h. Potency, µM (titrated, usually from 46.1 µM), for inactives: at the highest dose activity change, positive = activation, actives largely listed as activators; note: % of control where 0% means no effect; nearly all actives have a fitted effect of over 55% in size
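HEK293 cells carry an SMN2 […]–luciferase reporter in which exon 7 inclusion puts luciferase in frame. Cells were plated 10-12 h before compound addition, then incubated 30-36 h at 37C. ONE-Glo luminescence was read; sodium butyrate at 4.5 mM final served as control.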
Luc counter: Counterscreen for Luciferase (Kinase-Glo TM) Inhibition; Potency, µM (titrated, usually from 38.3 µM), for inactives: at the highest dose activity change, negative = inhibition, most hits filed as inhibitors; 0.28% of 200,000 active; Luciferin 4-monooxygenase (Photuris pensylvanica), Q27757; Kinase-Glo luciferase, ATP luminescence, 8 min; note: % is set by controls: 0 for no effect and ±100 for the full control effect; nearly all actives have a fitted effect of over 60% in size
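Inhibition of Kinase-Glo luciferase light generation was assessed at 10 uM ATP in pH 7.2 imidazole buffer, with luminescence measured after eight minutes at ambient temperature.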
NPC1 promoter act: qHTS Assay for NPC1 Promoter Activators | Huh7 NPC1 promoter luciferase reporter, 24 h | AID 485313, 2010 | Potency, µM (top dose mostly 9.22 µM), for the others: at the highest dose activation, usual class: activators | 2.4% of 320,000 active; note: % of control where 0% means no effect; nearly all actives have a fitted effect of over 60% in size
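Compounds in DMSO were transferred onto Huh7 NPC1-luciferase reporter cells pre-incubated 2 h; after 24 h at 37 °C, Amplite reagent was dispensed and luminescence recorded 10 min later.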
Numbers without * were called inactive; ? = inconclusive; / = not tested or not shown. Calls come from the whole dose curve; as a rule, active = well fitted curve in the direction sought with a large enough effect; inconclusive = small, poorly fitted or top-dose-only effect, or another doubt; inactive = no such curve, though single readings can be large; an effect the other way counts as inactive or inconclusive. Potency is the fitted concentration of half-maximal effect.

SMILES	FLuc counter	Rab9 prom act	ELG1 genotox	SMN2 splice enh	Luc counter	NPC1 promoter act
Cc1cc2c(=O)oc(-c3ccccc3Br)nc2s1	7.6µM*	-3%	2%	/	/	0%
CC(C)(C)c1ccc(C(=O)CCC(=O)OCC(=O)NCCc2ccc(S(N)(=O)=O)cc2)cc1	12µM*	-4%	2%	/	/	-2%
O=C(CSCc1ccco1)c1ccc(Cl)s1	6.7µM*	?	7%	9%	7%	2.8µM*
Cc1ccc(C=Nc2cccnc2N)cc1	6.7µM*	2%	-2%	?	-2%	-3%
Cc1ccc(CSc2nc3ccncc3n2CC(=O)Nc2cc(C)cc(C)c2)cc1	1.5µM*	?	?	?	-1%	28%
CC(=O)Nc1cccc(-n2cc3c(c2-c2ccccc2Cl)c(=O)n(C)c(=O)n3C)c1	-1%	/	/	8%	/	/
Cc1ccc(/C=N/NC(=O)c2ccncc2)cc1	?	6%	-5%	/	/	-1%
O=C(CSc1ccccc1)N1CCc2ccccc21	6.7µM*	3.5µM*	?	18µM*	-8%	3.5µM*
COc1ccc(OC)c(CCNC(=O)c2sc3nc4n(c(=O)c3c2C)CCCC4)c1	0%	/	/	/	/	/
COc1ccc(NC(=O)Nc2ccc(C)cc2OC(F)F)cc1OC	-1%	-1%	-6%	-44%	3%	-5%
COC(=O)c1cc(C(=O)c2ccc(C(C)(C)C)cc2)c[nH]1	19µM*	28%	?	15%	-1%	13%
COC(=O)CNC(=O)[C@@]1(Cc2ccccc2)C=C[C@@H](C)N1C(=O)c1ccccc1	/	/	/	13µM*	-3%	/
CCCCn1c(N)c(N(CCOC)C(=O)CSc2n[nH]c(-c3ccc(C)cc3)n2)c(=O)[nH]c1=O	3%	-2%	2%	/	/	-4%
Cc1ccccc1NC(=O)Nc1csc2c1CCCC2	?	/	/	5%	/	/
COc1ccc(NC(=O)CCC(=O)c2cccs2)cc1S(=O)(=O)Nc1ccc(Cl)cc1	-3%	-4%	-4%	1%	6%	-10%
CC(=O)Nc1ccc(S(=O)(=O)N(C#N)c2nc(N(C)C)nc(N(C)C)n2)cc1	-6%	-4%	0%	/	/	1%
CNC(=O)c1c(NC(=O)c2ccco2)sc(C)c1C	?	-3%	3%	/	/	3%
Nn1c(SCC(=O)Nc2ccc3c(c2)OCCO3)nnc(CCC(=O)O)c1=O	13µM*	-3%	-1%	/	/	-4%
COc1ccc(/C(C)=N/N2C(=O)c3ccccc3NC2c2ccc(O)c(OC)c2)cc1 (stereo not drawn)	13µM*	?	?	/	/	16%
N#CCCN1CCN(C(=S)c2ccc(-c3cc(Cl)ccc3Cl)o2)CC1	-16%	1%	-3%	-17%	1%	-2%
Cc1cc(N2CCOCC2)nc2ccc(NC(=O)CCC(=O)N3CCCC(C)C3)cc12 (stereo not drawn)	21µM*	?	?	13µM*	1%	4µM*
O=C(Nc1cccc2ccccc12)/C(=C/c1cccc([N+](=O)[O-])c1)NC(=O)c1cccs1	6%	-4%	-8%	2%	5%	-1%
COc1cccc(NC(=S)NC2CC(C)(C)NC(C)(C)C2)c1	-3%	2%	1%	10%	1%	-4%
c1ccc(Oc2ccc(-c3ccn[nH]3)cc2)cc1	11µM*	3.2µM*	?	/	/	?
Cc1ccc(/C=C\c2nccc3c2[nH]c2ccccc23)cc1	1.7µM*	?	?	?	-1%	?
